# Whole data set: some 25,000 sequences, median “ln(normalized median fluorescence intensity)” near 9.3, cut for the highest 2% near 10. The list comes from a sample in which the highest values are over-represented; it also holds similar and randomly drawn sequences.
# System: PF3D7_0420300 AP2 domain 1 (GST-tagged)
# Assay: gcPBM binding intensity (ln(normalized median fluorescence intensity)); higher = stronger DNA binding
# Method in brief: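 GST-tagged P. falciparum DNA-binding domains, expressed in E. coli (about 25 μg on average), were applied for 1 h to an Agilent 4 × 180k array of primer-extended double-stranded 36-bp intergenic genomic probes plus negative controls. The binding buffer was 1× PBS with 1% milk, 0.2 mg/ml BSA, 0.5% salmon testes DNA and 0.03% Triton X-100. Bound protein was detected with Alexa488 anti-GST antibody and scanned at 488 nm. Binding intensity is the highest Masliner-normalised natural-log median intensity across replicate spots of either probe orientation.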
row,Sequence,gcPBM binding intensity (ln)
1,TACATAATACATATAACACACACAATTATACATAAA [CACACA_site9060],10
2,AATACAATTTTTAACACACACACAATAATACAGATA [CACACA_site4823],10.2
3,TAGATACATAAACACACACACACATACATATATACA [CACACA_site9139],10.3
4,ATTCATATGAAACACACACACACACCCATAAAAAAA [CACACA_site3246],10.1
5,TACATACAGAAACACACACACACATATATATATATA [CACACA_site2919],10
6,TTTTATATATTATATACACACATATATATATATATA [CACACA_site2999],9.29
7,CCCACAGACGGACACACACACATATATATATATATA [CACACA_site4351],9.81
8,TATTTATACCTATACACACACACACGGATATTTATA [CACACA_site7123],10.2
9,TTATACTGTTTCAGAAAAATAAAGAATGAAAGTATT [XGTACX_negctrl_site230],9.23
10,ATAAAAAAAAGAAAAACACACACATATATATATATA [CACACA_site8243],9.61
11,AATATATAAGCTGTTCTATTCAAGAATTATATCTTA [CACACA_negctrl_site270],9.06
12,CACGCATACAGACACACACACACACCCATATATATA [CACACA_site636],10.2
13,GAATATTAAACAAACACACACACATATATATATATA [CACACA_site3382],9.78
14,AAAAAAATAAAACACACACACAAAAAAATAAAAATA [CACACA_site465],10.2
15,TGTTTGTAATTATGTATGCACTTTTTTGTATGTGTG [GTGCAC_site9668],9.58
16,TTTTTTTTTTTTTTTTGTACATAATAAATGTTCTTA [XGTACX_site6754],8.64
17,AAACCGTGGGAGCACACACACACACGCGCACATATA [CACACA_site6288],10.1
18,AAACATAAGAGACACACACACATATATAAATAAATA [CACACA_site7674],10.2
19,AATATATATATATATACACACACACCGATATATATA [CACACA_site8158],10.1
20,AACATATAAAAATGTGCACACACACCCATATATATA [CACACA_site1525],9.97
21,AGAAATATCTAATTGTGTACTCAAGAAAAAGTTACG [XGTACX_site372],9.29
22,AATATAGATACATATACACACACACCCATACATATA [CACACA_site9137],10.1
23,CTTTGCCTTAAAAAGGAACACACATGCTTTTTTTAG [CACACA_site8219],9.22
24,TACAATATTTTGAGACGTACATATATACATTTACAT [XGTACX_site5880],9.24
25,TATGAAATATTTATACACAGAACTTCATAATTTTCA [TGCATGCA_negctrl_site509],9.04

row,Sequence,gcPBM binding intensity (ln)
1,AGCTCTTGTCATTTTGCACACACACCCGTATAGGTT [CACACA_site3056],10
2,TAGACTCCCAGACACACACACACACCCATATAATAT [CACACA_site593],10.2
3,ACCATACATACATACACACACACACGCATATTTATA [CACACA_site7386],10.4
4,AATGAACTCACGAGCACACACACACCGATATATATA [CACACA_site4710],10
5,TTTGTTATGGTTTTCTCACACATATATATATATATA [CACACA_site4617],9.5
6,TATATATAGAAACACACACACACATATATATATATT [CACACA_site2539],10.1
7,ATAATGTGTTAGGCGTGTACACAATTGTATGGTTTA [XGTACX_site2377],9.45
8,CTTTTTAATGAATACACACACACACCGATATATATA [CACACA_site5296],10.1
9,AATAGAACTATTACACGTACAGAACATGAATTAGTT [XGTACX_site7518],9.36
10,CATACATACATACATACACACATACAGATATATATA [CACACA_site4890],9.84
11,TTTTATAATTTATCTAAAAAAAAATAAAATAAAATG [TGCATGCA_negctrl_site429],8.67
12,ATTTACATAATAAAATGTACATTTATAAATATTATA [XGTACX_site1901],9.13
13,AAAAAAAAAAAAAACACACACACACCCATAAATATA [CACACA_site151],9.88
14,CATATACATAGACACACACACACATAAATAAATATA [CACACA_site6749],10.1
15,AATAAATATATATTCACACACAAACATATATATATA [CACACA_site4023],9.71
16,AAATAATTTGTTGACACACACACACCCATACAGATA [CACACA_site5291],10.1
17,TCATAGTATAGACACACACACACACGCATATAAATA [CACACA_site6915],10.2
18,AAAAAAAAAAAAAAAACACACAGAAATATATATATA [CACACA_site4611],9.55
19,CTATAATAATAAAGTGAACACACACCGATAATATAT [CACACA_site9377],9.78
20,AAAATACATAAACACACACACACACCGATATATATA [CACACA_site9186],10.3
21,TATAACTTTTTTATTACACACCTATGTAATATTATA [CACACA_site944],9.37
22,ACAAAATAAAAACACACACACAAACACAAAAAAATA [CACACA_site3390],10.3
23,TGTATCCATATTTGTTCACACACACCCATATTTATA [CACACA_site9190],10
24,TAACACATAAATAAATATATACATATATATAAAATA [CACACA_negctrl_site375],9.36

# From the supplement of paper PMC11417369
